# According to PubChem BioAssay (NCATS):
# Values joined by “and” are separate entries in the source; they are usually repeats but may differ in a detail not shown here. Equal values may be shown once. Values without a mark were called inactive. Results filed as inconclusive are left out. A call without a number means that no potency is given here. Active and inactive are the calls of the source. Unless noted, calls follow the shape of the dose curve; as a rule, active = well fitted curve in the direction sought with a large enough effect; inconclusive = small, poorly fitted or top-dose-only effect, or another doubt; inactive = no such curve, though single readings can be large; an effect the other way counts as inactive or inconclusive.
# Columns and labels:
# [1] = S16 Schwann cell viability assay (CellTiter-Glo assay) (AID 624031);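 also: native untransfected S16 rat Schwann cells; cellular ATP luminescence as a viability measure; series mostly up to about 58 µM; nearly all actives have a fitted effect of over 70% in size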
# Method in brief: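 Following overnight culture in 10% FBS DMEM, parental S16 rat Schwann cells are dosed for 24 h at 37 °C. Viability is read as CellTiter-Glo luminescence and expressed as % activity relative to DMSO (0%) and no-cell wells.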
# [2] = S16 Schwann cell PMP22 intronic element firefly luciferase assay (AID 624032); also: nearly all actives have a fitted effect of over 30% in size; also: potency is read from the fitted curve at half-maximal effect
# Method in brief: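 Rat S16 Schwann cells stably carrying a PMP22 intronic element-driven Fluc reporter were seeded overnight, then exposed to compounds for 24 h at 37 °C. Luminescence was normalized to PTC124 (positive control) and DMSO (0% activity).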
# [3] = qHTS assay for small molecule agonists of the antioxidant response element (ARE) signaling pathway (AID 651741; active = well fitted activation curve with a large enough effect in the signal ratio; the % refers to the signal ratio; also: potency is read from the fitted curve at half-maximal effect)
# Method in brief: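 ARE-bla HepG2 cells (beta-lactamase reporter under ARE control) were plated at 2,000 cells/well, preincubated 5 h at 37 C/5% CO2, then treated with DMSO-dissolved compounds for 16 h at 37 C; LiveBLAzer B/G FRET substrate added, fluorescence read after 2 h at room temperature.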
# [4] = qHTS assay for small molecule activators of the p53 signaling pathway (AID 651743; active = well fitted activation curve with a large enough effect in the signal ratio, not every such curve was filed as active; the % refers to the signal ratio; also: potency is read from the fitted curve at half-maximal effect; as to activation: series mostly up to about 92 µM); conditions: HCT-116 p53RE-bla, beta-lactamase FRET ratio, 16 h; activation: active compounds read high
# Method in brief: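 p53RE-bla HCT-116 cells with a stably integrated beta-lactamase reporter under p53 response elements were plated, rested 5 hours at 37 C/5% CO2, then exposed to compounds in DMSO for 16 hours at 37 C. LiveBLAzer B/G FRET substrate was read after 2 hours at room temperature.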
# [5] = S16 Schwann cell PMP22 intronic element beta-lactamase assay (AID 624044; calls by dose curve; also: nearly all actives have a fitted effect of over 15% in size)
# Method in brief: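 Rat S16 Schwann cells with beta-Lac driven by a PMP22 intronic element, compound-treated 24 h at 37 °C. LiveBLAzer FRET B/G read: 460 nm normalized to potassium clavulanate vs DMSO; 535 nm FRET as viability; concentration-effect curves classified.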
# [6] = molecular target: Glutaminase kidney isoform, mitochondrial (Homo sapiens) (UniProt O94925); experiment: qHTS for Inhibitors of Glutaminase (GLS): LOPAC Validation (AID 624146);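 also: glutamate product detected by oxidase and peroxidase coupled Amplex red fluorescence gain; series mostly up to about 46 µM; nearly all actives have a fitted effect of over 60% in size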
# Method in brief: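 Compounds were pin-transferred onto hKGA, after which L-glutamine (1 mM solution) and a detection mix of glutamate oxidase, HRP and Amplex Red were added. Initial and 30 min RT fluorescence reads were collected.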
# [7] = qHTS of Trypanosoma Brucei Inhibitors: LOPAC Validation (AID 624147)
# Method in brief: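 Glycolytic pyruvate kinase of T. brucei was incubated with substrate, test compound and 130 uM ADP for 45 minutes at room temperature. Luminescent Kinase-Glo Plus signal was measured after 10 minutes.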
# [8] = molecular target: Glucagon-like peptide 1 receptor (Homo sapiens) (UniProt P43220); experiment: qHTS of GLP-1 Receptor Agonists: LOPAC Validation (AID 624148);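 also: higher luminescence signal means agonism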
# Method in brief: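 HEK293 cells stably co-expressing a cAMP-responsive luciferase reporter and a hypersensitive GLP-1R were plated 12 h at 37 °C and exposed to compounds for 4-6 hr at 37 °C, 5% CO2. Luminescence was read 12 min after adding detection reagent.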
# [9] = qHTS of Nrf2 Activators: LOPAC Validation (AID 624149)
# Description: Many diseases have some form of oxidative stress injury and ties to inflammation, causing a host of problems for the patient. The antioxidant response element (ARE) plays an important role in alleviating the harmful effects of oxidative stress. The antioxidant response element (ARE) is a transcriptional regulatory element involved in the activation of genes coding for a number of antioxidant proteins and detoxifying enzymes. These enzymes work in concert to protect tissues from oxidative insults and chemical toxicities in human hepatocytes and immune cells. The protective effects of ARE activation are primarily triggered through Nrf2 (NF-E2-related factor) binding to and activating AREs. It is known that Nrf2 controls the production of over 250 antioxidant and detoxification proteins (Hu et al., 2006), thereby protecting tissues by increasing cellular antioxidant content and suppressing inflammatory signaling pathways. The transcription factor Nrf2 is a central link between oxidative chemicals, such as phenolic antioxidants and electrophilic compounds, and the activation of ARE. Nrf2 levels are constitutively low as a consequence of its interaction with Keap1, which targets its degradation (Zipper and Mulcahy, 2002). Electrophiles react with key cysteine residues in Keap1, releasing Nrf2 and allowing its translocation to the nucleus. Once within the nucleus, Nrf2 complexes with coactivators such as p300, and binds to the AREs to induce gene transcription of cytoprotective enzymes, resulting in the prevention of toxicity. Activation of Nrf2 protects tissues by increasing cellular antioxidant content and suppressing inflammatory signaling pathways. Identifying novel and potent Nrf2 activators by using the AREc32 cell line to detect ARE activation by small molecules will lead to the identification and development of probes to study protective pathways in multiple tissues. These specific probes are essential to study the ARE pathway, and eventually to determine whether this pathway does activate genes that could protect against a host of diseases, including cardiovascular diseases, obesity, diabetes, Alzheimer's, and Parkinson's disease.
# This project's aim is to identify novel and potent Nrf2 activators by using the AREc32 cell line to detect ARE activation by small molecules, which will lead to the identification and development of probes to study the ARE pathway.
# NIH Chemical Genomics Center [NCGC]
# NIH Molecular Libraries Probe Centers Network [MLPCN]
# Assay Submitter (PI): Curtis Klaassen, University of Kansas Medical Center
# 5 uL of 1000 cells/well of AREc32_Fluc cells are seeded into 1536-well plate in OPTI-MEM medium with 5% FBS. […] After the addition of 2.5 uL of Steady-Glo. the plates are kept at RT for 30 min, before they are read on the ViewLux
# [10] = HTS Assay for Allosteric Antagonists of the Human D2 Dopamine Receptor: Hit Validation in HTRF (AID 624455);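 also: stable D1 dopamine receptor cell line scored for blocking the D1 response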
# Method in brief: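 Hits were examined in an HTRF assay using cells stably expressing the D1 dopamine receptor, scoring inhibition of the D1-mediated response. The preceding primary screen tracked calcium flux after an EC80 dopamine addition in force-coupled, inducible Hek293 Trex D2 cells.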
# Chain of Glucagon-like peptide 1 receptor (Homo sapiens) (P43220 whole entry, looked up): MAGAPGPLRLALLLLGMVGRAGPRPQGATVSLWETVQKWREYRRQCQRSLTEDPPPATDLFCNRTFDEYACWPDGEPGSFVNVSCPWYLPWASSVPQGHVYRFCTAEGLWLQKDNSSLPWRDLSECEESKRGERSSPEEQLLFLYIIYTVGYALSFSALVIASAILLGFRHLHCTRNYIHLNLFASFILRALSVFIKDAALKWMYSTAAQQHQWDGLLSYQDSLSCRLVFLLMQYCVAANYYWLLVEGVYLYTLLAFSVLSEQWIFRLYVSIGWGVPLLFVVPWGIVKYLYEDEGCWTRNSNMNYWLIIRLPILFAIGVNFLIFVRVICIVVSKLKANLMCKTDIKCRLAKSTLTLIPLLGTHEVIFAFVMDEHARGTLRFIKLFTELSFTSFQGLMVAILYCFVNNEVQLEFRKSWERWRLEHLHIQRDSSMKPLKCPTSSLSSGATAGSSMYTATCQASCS
# Chain of Glutaminase kidney isoform, mitochondrial (Homo sapiens) (O94925 whole entry, looked up, canonical isoform): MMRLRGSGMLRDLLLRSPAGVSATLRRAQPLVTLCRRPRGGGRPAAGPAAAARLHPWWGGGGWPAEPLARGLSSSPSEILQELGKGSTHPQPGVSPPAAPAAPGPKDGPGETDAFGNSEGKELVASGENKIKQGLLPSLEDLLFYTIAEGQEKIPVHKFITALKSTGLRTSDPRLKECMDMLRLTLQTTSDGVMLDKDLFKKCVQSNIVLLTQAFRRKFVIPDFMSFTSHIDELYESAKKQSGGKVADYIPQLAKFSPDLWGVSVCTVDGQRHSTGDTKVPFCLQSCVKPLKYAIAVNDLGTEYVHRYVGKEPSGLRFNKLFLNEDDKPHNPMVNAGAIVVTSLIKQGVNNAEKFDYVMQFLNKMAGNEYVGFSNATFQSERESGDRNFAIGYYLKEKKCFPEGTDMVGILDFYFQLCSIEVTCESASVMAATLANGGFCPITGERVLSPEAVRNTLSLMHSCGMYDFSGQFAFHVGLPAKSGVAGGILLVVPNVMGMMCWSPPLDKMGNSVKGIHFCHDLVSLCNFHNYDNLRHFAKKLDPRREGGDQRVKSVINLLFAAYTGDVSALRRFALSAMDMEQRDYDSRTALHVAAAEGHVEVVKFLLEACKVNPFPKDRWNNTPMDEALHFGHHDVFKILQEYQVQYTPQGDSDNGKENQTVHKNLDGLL
smiles,measurement,setting,value
Oc1c(Cl)cc(Cl)c(Cl)c1Cc1c(O)c(Cl)cc(Cl)c1Cl,Potency,[1],inactive
same,Potency,[2],1.61 µM (active)
same,Potency,[3],6.86 µM (active)
same,Potency,[4],7.94 µM (active) and 12.6 µM (active)
O=C(O)c1ccc(S(=O)(=O)N(Cl)Cl)cc1,Potency,[1],inactive
same,Potency,[2],inactive
same,activation,[4],-0.128%
COc1ccc(C(Cl)=C(c2ccc(OC)cc2)c2ccc(OC)cc2)cc1,Potency,[1],inactive
same,Potency,[2],inactive
same,activation,[4],2.35%
Cc1ccc(-c2ncc(Cl)cc2-c2ccc(S(C)(=O)=O)cc2)cn1,Potency,[1],inactive
same,Potency,[5],inactive
Nc1nc(N)c(-c2ccccc2)s1,Potency,[1],inactive
same,Potency,[5],inactive
CCOc1ccccc1C(N)=O,Potency,[1],inactive
same,Potency,[2],inactive
same,Potency,[3],inactive
same,activation,[4],1.59%
Nc1ccc(S(=O)(=O)NCc2ccccc2)cc1,Potency,[1],inactive
same,Potency,[5],inactive
CCOC(=O)[C@H](CCc1ccccc1)N[C@@H](C)C(=O)N1[C@H](C(=O)O)C[C@H]2CCCC[C@@H]21,Potency,[1],inactive
same,Potency,[2],inactive
same,Potency,[5],inactive
same,outcome,[6],inactive
same,outcome,[7],inactive
same,outcome,[8],inactive
same,outcome,[9],inactive
same,outcome,[10],inactive
CC1(COc2ccc(CC3SC(=O)NC3=O)cc2)CCCCC1 (stereo unspecified),Potency,[1],inactive
same,Potency,[5],inactive
NC(N)=NCc1cccc(I)c1,Potency,[1],inactive
same,Potency,[2],inactive
same,Potency,[5],inactive
same,outcome,[6],inactive
same,outcome,[7],inactive
same,outcome,[8],inactive
same,outcome,[9],inactive
C#C[C@]1(O)CC[C@H]2[C@@H]3CCc4cc(OC)ccc4[C@H]3CC[C@@]21C,Potency,[1],inactive
same,Potency,[5],inactive
CCCCCCCCCCCCSCCOCCO,Potency,[1],inactive
same,Potency,[5],inactive
Oc1ccc(Cl)cc1Cc1cc(Cl)ccc1O,Potency,[1],inactive
same,Potency,[5],inactive
CC(C)(C)CC(C)(C)c1ccc(O)c(-n2nc3ccccc3n2)c1,Potency,[1],inactive
same,Potency,[2],inactive
same,activation,[4],-5.96%
